In PubChem BioAssay (NCATS):
Unmarked numbers belong to inactive results. Records with an inconclusive call do not appear. A call without a number means that no potency is given here. The source made the active and inactive calls. Calls follow the shape of the dose curve; as a rule, active = well fitted curve in the direction sought with a large enough effect; inconclusive = small, poorly fitted or top-dose-only effect, or another doubt; inactive = no such curve, though single readings can be large; an effect the other way counts as inactive or inconclusive.

Experiments:
[1] = target: Glutathione peroxidase 1 (Homo sapiens) (UniProt P07203); test: Primary qHTS Assay for Inhibitors of Recombinant Selenoprotein Glutathione Peroxidase 1 (GPX1) (AID 1845191); also: nearly all actives have a fitted effect of over 65% in size
Glutathione peroxidase 1 (Homo sapiens), sequence (P07203 whole entry, looked up): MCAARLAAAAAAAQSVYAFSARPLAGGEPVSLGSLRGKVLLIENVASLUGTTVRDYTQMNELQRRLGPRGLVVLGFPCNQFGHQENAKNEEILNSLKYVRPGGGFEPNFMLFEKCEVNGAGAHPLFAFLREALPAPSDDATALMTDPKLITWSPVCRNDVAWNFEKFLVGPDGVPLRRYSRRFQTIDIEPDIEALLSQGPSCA
Outline: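 Recombinant GPX1 (10 nM final) was preincubated with compound for 30 min at room temperature, then reacted with 1 mM GSH, 0.5 mM CHP, 0.5 mM NADPH and 100 nM glutathione reductase; NADPH fluorescence (340/450 nm) was read at 0 and 15 min.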

[2] = target: Phospholipid hydroperoxide glutathione peroxidase GPX4 (Homo sapiens) (UniProt P36969); test: Primary qHTS Assay for Inhibitors of Recombinant Selenoprotein Glutathione Peroxidase 4 (GPX4) (AID 1845192); also: nearly all actives have a fitted effect of over 65% in size
Phospholipid hydroperoxide glutathione peroxidase GPX4 (Homo sapiens), sequence (P36969 whole entry, looked up): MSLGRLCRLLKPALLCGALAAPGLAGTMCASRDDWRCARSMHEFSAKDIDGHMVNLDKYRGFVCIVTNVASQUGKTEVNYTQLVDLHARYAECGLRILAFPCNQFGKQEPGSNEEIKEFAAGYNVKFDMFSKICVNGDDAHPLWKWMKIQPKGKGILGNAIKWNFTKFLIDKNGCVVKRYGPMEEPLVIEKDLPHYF
Outline: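 GR-coupled readout: 100 nM GR, 1 mM GSH, 0.5 mM NADPH; NADPH fluorescence (ex 340/em 450 nm) read at t=0 and after 15 min RT. GPX4 200 nM, preincubated 30 min with compound; substrate 0.5 mM CHP.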

[3] = target: Metallo-beta-lactamase type 2 (Klebsiella pneumoniae) (UniProt C7C422); test: qHTS to identify inhibitors of the New Delhi Metallo-beta-lactamase (NDM): assay validation screen against the NCATS LOPAC Collection (AID 1794843);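 also: nitrocefin turnover by NDM-1 measured as 485 nm absorbance at plateau; series mostly up to about 38 µM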
Metallo-beta-lactamase type 2 (Klebsiella pneumoniae), sequence (C7C422 whole entry, looked up): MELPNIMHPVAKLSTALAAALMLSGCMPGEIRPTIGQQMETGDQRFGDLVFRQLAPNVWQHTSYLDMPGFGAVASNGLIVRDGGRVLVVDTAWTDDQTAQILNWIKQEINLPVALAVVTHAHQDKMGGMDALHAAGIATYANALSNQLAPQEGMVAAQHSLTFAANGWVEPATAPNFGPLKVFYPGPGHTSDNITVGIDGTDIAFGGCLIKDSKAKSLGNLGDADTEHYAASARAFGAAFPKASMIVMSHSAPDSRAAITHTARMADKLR
Outline: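 Nitrocefin hydrolysis (50 uM substrate stock) by NDM-1, 2 nM final, was followed by 485 nm absorbance after compound preincubation; buffer was 50 mM HEPES pH 7.0, 1 uM ZnSO4, 0.01% Tween20.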

[4] = Viability counterscreen for agonist of constitutive androstane receptor (CAR) against the NCATS DSHEA and TCM libraries (AID 1794838);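 also: HepG2 cells with CYP2B6 reporter and hCAR plus 0.75 µM PK11195 antagonist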
Outline: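 HepG2-CYP2B6-hCAR cells (2,500/well) treated 24 h at 37C with compounds plus 0.75 uM PK11195; viability read by CellTiter-Fluor fluorescence, Ex/Em 405/540 nm.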

[5] = target: Nuclear receptor subfamily 1 group I member 3 (Homo sapiens) (UniProt Q14994); test: Primary qHTS for agonist of constitutive androstane receptor (CAR) against the NCATS DSHEA and TCM libraries (AID 1794839);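 also: HepG2 cells expressing human CAR with a CYP2B6 reporter plus PK11195 antagonist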
Nuclear receptor subfamily 1 group I member 3 (Homo sapiens), sequence (Q14994 whole entry, looked up): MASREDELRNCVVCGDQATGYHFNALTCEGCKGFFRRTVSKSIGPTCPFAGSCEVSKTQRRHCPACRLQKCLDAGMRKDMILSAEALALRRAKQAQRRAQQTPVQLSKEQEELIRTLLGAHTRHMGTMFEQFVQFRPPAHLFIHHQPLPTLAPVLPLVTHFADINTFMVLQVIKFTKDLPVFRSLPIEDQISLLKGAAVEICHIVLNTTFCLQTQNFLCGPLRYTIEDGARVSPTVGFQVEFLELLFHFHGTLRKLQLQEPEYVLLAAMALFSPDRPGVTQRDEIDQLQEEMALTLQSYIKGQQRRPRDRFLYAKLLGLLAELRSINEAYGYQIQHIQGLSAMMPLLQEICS
Outline: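 HepG2-CYP2B6-hCAR cells, 2,500/well, attached 5 h, then dosed with 0.75 µM PK11195 (final) for 24 h at 37 °C. Luciferase luminescence read (ONE-Glo); CellTiter-Fluor viability (Ex/Em 405/540 nm) in same wells; CITCO positive control.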

[6] = HepG2 viability counterscreen (readout 2: ATP content) against the NCATS DSHEA and TCM libraries (AID 1794840)
Outline: (§1)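 HepG2 cells, 1,000/well, attached ~4 h, then exposed ~24 h at 37C to substances. Protease activity read by fluorescence of 25 uM GF-AFC (Ex/Em 380/510 nm) after 30 min; ATP then by CellTiter-Glo luminescence.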

[7] = HepG2 viability counterscreen (readout 1: protease activity) against the NCATS DSHEA and TCM libraries (AID 1794841);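 also: cells exposed to compounds for about 24 h before the protease read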
Outline: as §1

[8] = target: Cytochrome P450 3A4 (Homo sapiens) (UniProt P08684); test: qHTS for inhibitors of CYP3A4 against the NCATS DSHEA and TCM libraries (AID 1919971);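 also: inhibition lowers luminescence from luciferin made by CYP3A4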
Cytochrome P450 3A4 (Homo sapiens), sequence (P08684 whole entry, looked up): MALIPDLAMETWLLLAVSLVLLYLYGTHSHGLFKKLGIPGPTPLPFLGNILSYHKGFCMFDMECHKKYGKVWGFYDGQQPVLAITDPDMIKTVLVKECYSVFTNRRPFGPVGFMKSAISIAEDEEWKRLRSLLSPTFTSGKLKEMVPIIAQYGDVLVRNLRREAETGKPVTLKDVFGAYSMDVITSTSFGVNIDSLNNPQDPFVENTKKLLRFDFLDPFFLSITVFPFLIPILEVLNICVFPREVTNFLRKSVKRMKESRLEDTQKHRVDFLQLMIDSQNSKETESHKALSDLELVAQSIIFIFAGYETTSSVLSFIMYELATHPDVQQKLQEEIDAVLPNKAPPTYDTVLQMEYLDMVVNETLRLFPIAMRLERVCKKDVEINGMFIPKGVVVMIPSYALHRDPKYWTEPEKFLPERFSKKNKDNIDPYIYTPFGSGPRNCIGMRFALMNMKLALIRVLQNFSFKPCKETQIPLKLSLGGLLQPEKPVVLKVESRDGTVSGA
Outline: (§2)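 Luminescent P450-Glo format: compounds preincubated 15 min with enzyme and luciferin substrate, reaction run 30-45 min after NADPH regeneration solution. Intraplate controls: ketoconazole for CYP3A4 and CYP2C19, sulfaphenazole for CYP2C9.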

[9] = target: Cytochrome P450 2D6 (Homo sapiens) (UniProt P10635); test: qHTS for inhibitors of CYP2D6 against the NCATS DSHEA and TCM libraries (AID 1919972)
Cytochrome P450 2D6 (Homo sapiens), sequence (P10635 whole entry, looked up): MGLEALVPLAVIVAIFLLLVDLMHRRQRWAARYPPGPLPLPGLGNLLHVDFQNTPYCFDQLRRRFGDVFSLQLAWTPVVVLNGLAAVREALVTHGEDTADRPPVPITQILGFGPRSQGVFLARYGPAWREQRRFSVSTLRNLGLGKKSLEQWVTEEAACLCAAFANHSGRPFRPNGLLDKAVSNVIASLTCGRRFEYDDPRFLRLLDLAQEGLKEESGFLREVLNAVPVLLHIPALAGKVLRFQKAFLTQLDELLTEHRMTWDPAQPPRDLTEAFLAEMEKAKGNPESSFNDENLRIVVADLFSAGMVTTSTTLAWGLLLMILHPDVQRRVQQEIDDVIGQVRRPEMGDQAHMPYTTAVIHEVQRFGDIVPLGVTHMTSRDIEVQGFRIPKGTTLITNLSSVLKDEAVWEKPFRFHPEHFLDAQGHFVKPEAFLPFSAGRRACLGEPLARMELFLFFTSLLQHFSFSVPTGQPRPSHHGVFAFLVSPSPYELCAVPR
Outline: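 Luminescent P450-Glo read-out of CYP2D6 turnover of a luciferin substrate after NADPH-driven reaction of 30-45 min at room temperature. Compounds were first preincubated 15 min with enzyme at titrated concentrations; quinidine was the intraplate control.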

[10] = target: Cytochrome P450 2C19 (Homo sapiens) (UniProt P33261); test: qHTS for inhibitors of CYP2C19 against the NCATS DSHEA and TCM libraries (AID 1919974);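 also: luminescence from luciferin released by CYP2C19 oxidation of a pro-luciferin substrate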
Cytochrome P450 2C19 (Homo sapiens), sequence (P33261 whole entry, looked up): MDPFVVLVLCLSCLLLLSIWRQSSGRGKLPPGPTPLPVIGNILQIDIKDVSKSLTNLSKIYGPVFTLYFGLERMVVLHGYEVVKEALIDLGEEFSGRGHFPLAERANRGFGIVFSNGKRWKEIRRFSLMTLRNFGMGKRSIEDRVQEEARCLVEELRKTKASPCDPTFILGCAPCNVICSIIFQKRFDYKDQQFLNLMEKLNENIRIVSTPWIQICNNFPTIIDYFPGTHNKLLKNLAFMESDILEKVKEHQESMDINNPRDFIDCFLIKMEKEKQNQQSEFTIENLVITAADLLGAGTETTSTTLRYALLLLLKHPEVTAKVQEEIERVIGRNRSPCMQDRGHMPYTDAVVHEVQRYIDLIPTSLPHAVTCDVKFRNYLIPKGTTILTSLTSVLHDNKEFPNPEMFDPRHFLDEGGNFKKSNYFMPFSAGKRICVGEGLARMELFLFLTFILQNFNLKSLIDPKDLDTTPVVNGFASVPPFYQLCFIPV
Outline: as §2

[11] = KB-3-1 P-gp reporter qHTS against the NCATS DSHEA and TCM libraries (AID 1919975)
Outline: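 Parental KB-3-1 cells, 500 cells/well, in DMEM with 10% FBS, exposed 72 h at 37 C to compounds in concentration-response. Viability read by CellTiter-Glo luminescence after 30 min at room temperature.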

[12] = qHTS Counterscreen for compound interference against the NCATS DSHEA and TCM libraries (AID 1919978); settings: firefly luciferase detection reagent interference, luminescence;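 also: compounds preincubated with 1 µM D-luciferin or buffer before detection reagent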
Outline: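 Firefly luciferase detection reagent was added after compounds (19.5 nM–39.8 uM final) had been incubated 15 min at room temperature with 1 uM D-luciferin or with 100 mM phosphate buffer alone. Luminescence was read after 30 min at room temperature.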

[13] = Dual reporter qHTS for agonist of Pregnane X Receptor (hPXR) against the NCATS DSHEA and TCM libraries: Fluorescence readout (AID 1920058)
Outline: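 hPXR-Luc HepG2 cells, 2000/well in charcoal-stripped serum, attached 5 h, dosed for ~24 h at 37 °C. Fluorescence read is CellTiter-Fluor viability (Ex/Em 405/540 nm); rifampicin positive, tetraoctyl ammonium bromide (92 µM) cytotoxicity controls.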

[14] = target: Nuclear receptor subfamily 1 group I member 2 (Homo sapiens) (UniProt O75469); test: Dual reporter qHTS for agonist of Pregnane X Receptor (hPXR) against the NCATS DSHEA and TCM libraries: Luminescence readout (AID 1920059)
Nuclear receptor subfamily 1 group I member 2 (Homo sapiens), sequence (O75469 whole entry, looked up): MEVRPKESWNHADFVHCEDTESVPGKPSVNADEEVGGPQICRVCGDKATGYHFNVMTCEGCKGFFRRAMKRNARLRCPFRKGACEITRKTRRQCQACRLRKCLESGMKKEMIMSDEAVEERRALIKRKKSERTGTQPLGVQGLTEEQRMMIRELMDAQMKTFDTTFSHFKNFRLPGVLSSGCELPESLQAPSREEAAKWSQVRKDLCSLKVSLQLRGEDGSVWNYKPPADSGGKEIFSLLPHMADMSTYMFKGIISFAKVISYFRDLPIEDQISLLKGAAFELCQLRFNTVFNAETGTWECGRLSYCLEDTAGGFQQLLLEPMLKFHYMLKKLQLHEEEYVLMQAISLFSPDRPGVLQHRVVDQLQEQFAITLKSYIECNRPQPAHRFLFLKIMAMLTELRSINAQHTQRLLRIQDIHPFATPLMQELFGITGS
Outline: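 hPXR-LucHepG2 cells in phenol red-free DMEM with 5% charcoal-stripped FBS, 2000 cells/well, attached 5 h, then exposed 24 h at 37C to compounds; rifampicin as positive agonist control (2.8 nM–92 uM). Luciferase luminescence read.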

[15] = target: Cytochrome P450 2C9 (Homo sapiens) (UniProt P11712); test: qHTS for inhibitors of CYP2C9 against the NCATS DSHEA and TCM libraries (AID 1919973);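 also: luminogenic pro-luciferin CYP2C9 substrate turned into luciferin with NADPH regeneration; series mostly up to about 34 µM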
Cytochrome P450 2C9 (Homo sapiens), sequence (P11712 whole entry, looked up): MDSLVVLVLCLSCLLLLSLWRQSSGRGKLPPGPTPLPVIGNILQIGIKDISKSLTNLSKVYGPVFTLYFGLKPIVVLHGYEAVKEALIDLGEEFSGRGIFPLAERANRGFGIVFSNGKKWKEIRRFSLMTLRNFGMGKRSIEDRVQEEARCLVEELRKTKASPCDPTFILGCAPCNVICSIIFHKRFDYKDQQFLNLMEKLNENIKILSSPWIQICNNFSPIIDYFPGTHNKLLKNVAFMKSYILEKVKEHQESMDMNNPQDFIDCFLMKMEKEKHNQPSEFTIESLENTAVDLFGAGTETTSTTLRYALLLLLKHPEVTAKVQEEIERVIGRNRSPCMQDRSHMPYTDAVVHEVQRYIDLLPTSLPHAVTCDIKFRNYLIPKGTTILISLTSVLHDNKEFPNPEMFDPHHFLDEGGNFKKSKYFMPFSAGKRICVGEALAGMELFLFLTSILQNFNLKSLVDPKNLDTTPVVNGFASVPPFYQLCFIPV
Outline: as §2

[16] = target: Cytochrome P450 1A2 (Homo sapiens) (UniProt P05177); test: qHTS for inhibitors of CYPIA2 against the NCATS DSHEA and TCM libraries (AID 1919976);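 also: light from luciferin formed by CYP1A2 from a pro-luciferin substrate; series mostly up to about 37 µM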
Cytochrome P450 1A2 (Homo sapiens), sequence (P05177 whole entry, looked up): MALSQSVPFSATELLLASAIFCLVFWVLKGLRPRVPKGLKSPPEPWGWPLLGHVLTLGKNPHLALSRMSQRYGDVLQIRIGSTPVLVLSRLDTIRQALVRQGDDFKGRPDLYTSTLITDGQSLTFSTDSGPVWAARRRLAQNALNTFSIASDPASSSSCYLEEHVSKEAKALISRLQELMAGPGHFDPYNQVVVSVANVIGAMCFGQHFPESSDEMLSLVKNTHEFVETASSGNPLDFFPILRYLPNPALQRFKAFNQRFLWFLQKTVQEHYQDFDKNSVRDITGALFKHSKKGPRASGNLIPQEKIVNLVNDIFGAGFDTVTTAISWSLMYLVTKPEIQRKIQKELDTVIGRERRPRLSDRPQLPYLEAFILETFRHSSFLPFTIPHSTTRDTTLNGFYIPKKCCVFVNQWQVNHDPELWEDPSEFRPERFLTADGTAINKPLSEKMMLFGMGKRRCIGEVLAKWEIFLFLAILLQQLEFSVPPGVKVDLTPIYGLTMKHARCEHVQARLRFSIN
Outline: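 Human CYP1A2 with pro-luciferin substrate (typically 100 mM KPO4), 15 min preincubation with compound, then 1x NADPH regeneration for 30-45 min at room temperature in the dark. Luciferin quantified by luciferase luminescence; furafylline intraplate control.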

CCOC(=O)c1ccc(N)cc1
Potency [1]: inactive | Potency [2]: inactive

CC(=O)O[C@]1(C(C)=O)CC[C@H]2[C@@H]3C=C(Cl)C4=CC(=O)CC[C@]4(C)[C@H]3CC[C@@]21C
Potency [1]: inactive | Potency [2]: inactive

OCCOCCN1CCN(C2=Nc3ccccc3Sc3ccccc32)CC1
Potency [1]: inactive | Potency [2]: inactive

Nc1nc(Cl)nc2c1ncn2[C@@H]1O[C@H](CO)[C@@H](O)[C@@H]1F
Potency [1]: inactive | Potency [2]: inactive

O=C(Nc1cccc(C2=NCCN2)c1)Nc1cccc(C2=NCCN2)c1
Potency [1]: inactive | Potency [2]: inactive

CN=C(N)NCCC[C@H](N)C(=O)O
outcome [3]: inactive | Potency [1]: inactive | Potency [2]: inactive

CCc1oc2ccccc2c1C(=O)c1cc(I)c(O)c(I)c1
Potency [1]: inactive

CCCCCCCCCCCCOCCOCCOCCOCCOCCOCCOCCOCCOCCO
Potency [1]: inactive | Potency [2]: inactive

CC(C)Cc1ccc(CC(=O)O)cc1
Potency [1]: inactive | Potency [2]: inactive

CCCCCCCCCCCCCCCC(=O)O
outcome [4]: inactive | outcome [5]: inactive | outcome [6]: inactive | outcome [7]: inactive | outcome [8]: inactive | outcome [9]: inactive | outcome [10]: inactive | outcome [11]: inactive | max response [12]: 2.55% | outcome [13]: inactive | outcome [14]: inactive

CC(=O)O[C@H]1C[C@@H]2CC[C@@H]3[C@H](CC[C@@]4(C)[C@H]3C[C@H]([N+]3(C)CCCCC3)[C@@H]4OC(C)=O)[C@@]2(C)C[C@@H]1N1CCCCC1
Potency [1]: inactive | Potency [2]: inactive

COc1ccc(C(=O)c2ccccc2)c(O)c1
Potency [1]: inactive | Potency [2]: inactive

Cc1c(-c2ccccc2)oc2c(C(=O)OCCN3CCCCC3)cccc2c1=O
Potency [1]: inactive | Potency [2]: inactive

CC(C)Nc1cccnc1N1CCN(C(=O)c2cc3cc(NS(C)(=O)=O)ccc3[nH]2)CC1
Potency [1]: inactive | Potency [2]: inactive

CCCCCCCCCCCCCC(=O)OC(C)C
Potency [1]: inactive | Potency [2]: inactive

C#C[C@]1(O)CC[C@H]2[C@@H]3[C@H](C)CC4=C(CCC(=O)C4)[C@H]3CC[C@@]21C
Potency [1]: inactive | Potency [2]: inactive

CCCCN1C[C@H](O)[C@@H](O)[C@H](O)[C@H]1CO
Potency [1]: inactive | Potency [2]: inactive

CCC(Cc1c(I)cc(I)c(N)c1I)C(=O)O (stereo not drawn)
Potency [1]: inactive | Potency [2]: inactive

CC(C)(C)NC[C@H](O)COc1nsnc1N1CCOCC1
outcome [3]: inactive | Potency [1]: inactive | Potency [2]: inactive

O=C(Nc1ccc([N+](=O)[O-])cc1)Nc1ccc([N+](=O)[O-])cc1
Potency [1]: inactive | Potency [2]: inactive

CC(CNC1CCCCC1)OC(=O)c1ccccc1 (stereo not drawn)
Potency [1]: inactive | Potency [2]: inactive

O=C1c2cccc3c2[C@H](CCC3)CN1[C@@H]1CN2CCC1CC2
Potency [1]: inactive | Potency [2]: inactive

Cn1c(=O)c2[nH]c(Br)nc2n(C)c1=O
Potency [1]: inactive | Potency [2]: inactive

CCOC(=O)[C@H](CCc1ccccc1)N[C@@H](C)C(=O)N1[C@H](C(=O)O)C[C@H]2CCCC[C@@H]21
outcome [3]: inactive | Potency [1]: inactive | Potency [2]: inactive

CC(=O)O[C@]1(C(C)=O)CC[C@H]2[C@@H]3C=C(C)C4=CC(=O)CC[C@]4(C)[C@H]3CC[C@@]21C
Potency [1]: inactive | Potency [2]: inactive

CC(O)Cn1cnc2c1c(=O)n(C)c(=O)n2C (stereo not drawn)
Potency [1]: inactive | Potency [2]: inactive

CCN[C@@H]1C[C@H](N)[C@@H](OC2OC(CN)=CCC2N)[C@H](O)[C@H]1O[C@H]1OC[C@](C)(O)[C@H](NC)[C@H]1O (stereo partly drawn)
outcome [1]: inactive [at 0.4 µM] | outcome [2]: inactive [at 0.409 µM]

Nc1ccc(C(=O)NCC(=O)O)cc1
Potency [1]: inactive | Potency [2]: inactive

OC[C@H]1O[C@@H](Oc2ccc(O)cc2)[C@H](O)[C@@H](O)[C@@H]1O
Potency [1]: inactive | Potency [2]: inactive

C#C[C@]1(O)CC[C@H]2[C@@H]3CCC4=Cc5oncc5C[C@]4(C)[C@H]3CC[C@@]21C
Potency [1]: inactive | Potency [2]: inactive

NC(N)=NCc1cccc(I)c1
outcome [3]: inactive | Potency [1]: inactive | Potency [2]: inactive

C[C@@H](O)[C@H]1C(=O)N2C(C(=O)O)=C(S[C@@H]3CN[C@H](CNS(N)(=O)=O)C3)[C@H](C)[C@H]12
Potency [1]: inactive | Potency [2]: inactive

O=C(Oc1cccc2cccnc12)c1ccccc1
Potency [1]: inactive | Potency [2]: inactive

CC(C)(C)NCC(O)COc1cccc2c1C[C@H](O)[C@H](O)C2 (stereo partly drawn)
Potency [1]: inactive | Potency [2]: inactive

OC1C(O)C(O)C(O)C(O)C1O (stereo not drawn)
outcome [6]: inactive | outcome [7]: inactive | Potency [2]: inactive | outcome [8]: inactive | outcome [9]: inactive | outcome [15]: inactive | outcome [10]: inactive | outcome [11]: inactive | outcome [16]: inactive | max response [12]: 2.31% | outcome [13]: inactive | outcome [14]: inactive

COc1ccc(-c2cc(C(F)F)nn2-c2ccc(S(N)(=O)=O)cc2)cc1F
Potency [1]: inactive | Potency [2]: inactive

N#C/C(=C1\SCC(c2ccccc2Cl)S1)n1ccnc1 (stereo not drawn)
Potency [1]: inactive | Potency [2]: inactive

CCCCC(CC)CN1CN(CC(CC)CCCC)CC(C)(N)C1 (stereo not drawn)
Potency [1]: inactive | Potency [2]: inactive
